# In PubChem BioAssay AID1468 (National Center for Advancing Translational Sciences (NCATS), 2008):
# Among all 280,000 compounds or so, about 1,100 (0.39%) were called active. About 7% were inconclusive and are not listed. Shown is part of a subset that was picked to be rich in actives. Unmarked numbers belong to inactive results. The call rests on the fitted dose curve; in most records, active means well fitted inhibition curve with a large enough effect; inconclusive means small, poorly fitted or top-dose-only effect, or effect the other way; inactive means flat fitted curve, though single readings scatter.
# Molecular target: Microtubule-associated protein tau (Homo sapiens) (UniProt P10636)
# Sequence (P10636 561-689 P618L limits assumed): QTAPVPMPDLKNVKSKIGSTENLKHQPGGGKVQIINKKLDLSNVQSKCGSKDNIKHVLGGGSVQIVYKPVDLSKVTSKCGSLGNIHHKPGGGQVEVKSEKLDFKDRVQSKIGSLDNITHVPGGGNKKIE
# Assay: qHTS for Inhibitors of Tau Fibril Formation, Fluorescence Polarization; further: nearly all actives have a fitted effect of over 55% in size
# Conditions: K18 P301L tau heparin fibrillization, Alexa594 FP, 6 h; series mostly up to 57.7 µM; activity, negative = inhibition: at the top concentration
# Description: NIH Molecular Libraries Probe Production Network [MLPCN]
# NIH Chemical Genomics Center [NCGC]
# Assay Provider: Carlo Ballatore, University of Pennsylvania
# The microtubule-associated protein tau is an abundant protein in the axons of neurons that stabilizes microtubules. With its ability to modulate microtubule dynamics, tau contributes directly or indirectly, to key structural and regulatory cellular functions. Particularly important is the influence tau exerts on axonal transport, which allows signaling molecules, trophic factors and other essential cellular constituents to travel along the axons. Under pathological conditions, tau becomes sequestered into insoluble aggregates called neurofibrillary tangles. This phenomenon is believed to have pathological consequences by promoting axonal transport deficits that ultimately lead to synaptic dysfunction and neuronal loss. To identify inhibitors of tau aggregation, a heparin-induced tau fibril formation assay was used that employed a recombinantly expressed fragment of tau, K18 (Q242-E372), bearing a P301L mutation (Gustke et al. 1994; Hong et al. 1998).
# Gustke, N., B. Trinczek, et al. (1994). "Domains of tau protein and interactions with microtubules." Biochemistry 33(32): 9511-22.
# Hong, M., V. Zhukareva, et al. (1998).
# Li, W. and V. M. Lee (2006). "Characterization of two VQIXXK motifs for tau fibrillization in vitro." Biochemistry 45(51): 15692-701.
# von Bergen, M., S. Barghorn, et al. (2001). "Mutations of tau protein in frontotemporal dementia promote aggregation of paired helical filaments by enhancing local beta-structure." J Biol Chem 276(51): 48165-74.
# NCGC Assay Protocol Summary:
# For screening, 2 uL/well human K18 P301L (15 uM unlabeled and 0.24 uM Alexa 594-labeled tau final concentrations) in reagent buffer (100 mM sodium acetate pH 7) was dispensed into black solid 1536-well plates (Grenier) using a solenoid-based dispenser. Following transfer of 23 nL compound or DMSO vehicle by a pin tool, 2 uL/well heparin (20 uM final concentration) in reagent buffer was added and the plate centrifuged 15 s at 1000 RPM. Plates were incubated 6 hr at 37 C and then 1 uL/well ThT (30 uM final concentration) was added. After a 1 hr ambient incubation, the plates were read by an Envision (Perkin Elmer) to monitor Alexa 594 FP (555 nm excitation and 632 nm emission).
# Keywords: NIH Roadmap, MLPCN, MLI, MLSMR, NCGC, qHTS, tau, tauopathies, Alzheimer's disease, fibril, neurodegeneration, aggregation
# On the % scale 0 is the no-effect control and ±100 the full control effect; potency means the concentration at half of the fitted maximal effect.
SMILES,"activity, negative = inhibition",Potency
CCN(CC)S(=O)(=O)c1ccc2c(c1)N(CC(=O)NCC(C)c1ccccc1)C(=O)CO2 (stereo not drawn),-5.51%,
Cc1ccnc(-n2sc3ccccc3c2=O)n1,,25.1 µM (active)
O=C(O)c1ccc(NC(=O)c2cn(-c3ccccc3)nc2-c2ccc(Cl)cc2)cc1,-3.57%,
Cn1ccc(NC(=O)Nc2ccc(Cl)cc2)n1,3.56%,
Cc1ccc(S(=O)(=O)N2CCCc3cc(NS(=O)(=O)c4cc(C)ccc4C)ccc32)cc1,-9.07%,
CCC(=O)N1CCc2cc(CNC(=O)Nc3ccccc3Cl)ccc21,1.87%,
COCC(=O)Nc1nnc(COc2ccccc2)s1,8.93%,
CCN(CC)c1ccc(/C=N/Nc2nc(C)cc(C)n2)c(O)c1,3.84%,
COc1ccc(NC(=O)Cn2c(=O)n(Cc3ccc(C(=O)NCc4ccccc4Cl)cc3)c(=O)c3ccccc32)cc1,,25.1 µM (active)
Brc1ccc2c(c1)NC(c1cccnc1)=NC(c1ccccc1)=N2,6.59%,
c1ccc2c(Nc3ccncc3)nc(-c3ccc4c(c3)OCO4)nc2c1,,10 µM (active)
O=C(c1cccnc1)N(c1cc2sc(=O)oc2c2ccccc12)S(=O)(=O)c1ccccc1,,17.8 µM (active)
Cc1ccc(Cn2c(C)c3cnn(CC(=O)NCc4ccccc4)c(=O)c3c2C)cc1,5.78%,
O=C(CCCn1c(=O)c2cccn2c2cccnc21)NCc1ccc(F)cc1,-10.2%,
Cc1ccc(OCCn2c(CNc3ccccc3C)nc3ccccc32)cc1,-8.29%,
CCOC(=O)c1ccc(NC2=CC(c3ccc(OCC)cc3)N(c3ccc(C(=O)OCC)cc3)C2=O)cc1 (stereo not drawn),-12.9%,
COc1ccc(OC)c2sc(N3CCN(C(=O)C4COc5ccccc5O4)CC3)nc12 (stereo not drawn),-6.25%,
COc1ccc(C2CC(=O)N(Cc3ccccc3C)c3c2c(C)nn3-c2nc(C)cc(C)n2)c(OC)c1 (stereo not drawn),5.46%,
CSc1nc(-c2ccccc2)nc(C(Cl)Cl)n1,-5.56%,
Oc1cc(O)c2c(c1)OC(c1ccc(O)c(O)c1)C(O)C2 (stereo not drawn),,14.1 µM (active)
Cc1cccc(C(=O)N2CCc3cc(CNC(=O)Cc4ccc(F)cc4)ccc32)c1,12.6%,

SMILES,"activity, negative = inhibition",Potency
Oc1ccc2ccccc2c1C=Nc1ccccc1,-3.62%,
Cc1ccc(-c2nnc(SCC(=O)NCc3ccccc3)nc2-c2ccc(C)cc2)cc1,-2.83%,
Cc1ccc(C(=O)Nc2ccc(C(=O)O)cc2)cc1S(=O)(=O)Nc1ccccc1,-5.55%,
Cn1sc(=O)c2cc(S(=O)(=O)NC3CC3)ccc21,,28.2 µM (active)
COc1ccc(/C=N/S(=O)(=O)c2ccccc2)cc1OC,1.5%,
Fc1ccc(CSc2nc(NCc3ccccc3)c3ccccc3n2)cc1,0.594%,
CC(=O)c1cccc(NC(=O)c2nc(-c3ccccc3)n(-c3cccc(C)c3)n2)c1,-7.49%,
Cc1c(C(=O)NCc2ccccc2Br)oc2ccc3c(c12)C(=O)CC(C)(C)O3,-3.31%,
COc1ccccc1Oc1nc(-c2cccnc2)nc2ccccc12,-11.2%,
COc1ccc(-c2cn3nc(N4CCCC(C(=O)NCCCOC(C)C)C4)sc3n2)cc1 (stereo not drawn),12.2%,
O=C(O)/C=C/c1cn(-c2ccccc2)nc1-c1cccs1,-2.28%,
Cc1ccc2cccc(NC(=O)c3ccc(OC(C)C)cc3)c2n1,-0.836%,
COc1ccc2c(Sc3ccc(C)cc3)c(C(=O)NC(C)c3ccccc3)[nH]c2c1 (stereo not drawn),1.38%,
COC(=O)c1scc(-c2ccccc2)c1S(=O)(=O)Nc1ccccc1,-4.44%,
COc1cccc(Nc2nc3ccccc3c3nncn23)c1,-14.4%,
CC(=O)c1ccc(N2CCN(C(=O)c3ccc4nc[nH]c4c3)CC2)cc1,8.33%,
COc1ccc(N(CC(=O)NCCc2ccc(Cl)cc2)S(=O)(=O)c2c(C)nn(C)c2C)cc1,3.88%,
O=C1C(Cl)=C(N2CCOCC2)C(=O)N1c1ccccc1,,28.2 µM (active)
Cc1cccc(NC(=O)Nc2cccc(Oc3c(F)c(F)c(F)c(F)c3F)c2)c1,,8.91 µM (active)
O=C(Nc1ccccc1)Nc1nc2ccccc2s1,-11.5%,
CCN(CC)c1ccc2c(Nc3ccccc3)c(C=O)c(=O)oc2c1,2.78%,

SMILES,"activity, negative = inhibition",Potency
CC(C)(C)c1nnc(NC(=O)C2c3ccccc3Oc3ccccc32)s1,,15.8 µM (active)
Cc1ccc(Cl)cc1N1CCN(C(=O)C2CCC(CNS(=O)(=O)c3cccs3)CC2)CC1 (stereo not drawn),-0.505%,
COc1ccccc1C(=O)NCCn1cc(SCc2ccccc2Cl)c2ccccc21,7.76%,
COc1ccc(C(=O)Nc2ccccc2C(=O)N/N=C/c2ccc(O)c(OC)c2)cc1,-10.4%,
Cc1c(C(=O)N2CCCC2)oc2c1-c1nn(CC(=O)NCc3ccc(OC(C)C)cc3)cc1CC2,9.67%,
O=C(CSc1nnnn1-c1ccc(O)cc1)c1ccc(F)cc1,-6.29%,
COc1ccc(Cn2c(=O)c3oc4ccccc4c3n(CC(=O)Nc3ccc(F)cc3F)c2=O)cc1,-17.2%,
CCC(C)(C)NC(=O)C1c2ccccc2Oc2ccccc21,-3.37%,
Cc1ccc(NC(=O)Nc2sc3nc4n(c(=O)c3c2C)CCC(C)CC4)c(Cl)c1 (stereo not drawn),17.2%,
FC(F)(F)c1cc(Nc2nc3ccccc3c3nncn23)ccc1Cl,,10 µM (active)
Cc1ccc(NC(=O)Nc2cccc(C(F)(F)F)c2)nc1,1.19%,
COc1ccc(NC(=O)Nc2ccc3nsnc3c2)cc1,13.6%,
COc1ccc(C)cc1NC(=O)COCc1cc(-c2cccs2)on1,-3.41%,
CCOc1ccc2nc(Nc3nc4ccc(NC(C)=O)cc4s3)sc2c1,17.7%,
Cc1ccc(C(=O)N2c3ncnn3C3(CCCCC3)[C@@H]3CCCC[C@@H]32)cc1,-0.63%,
CC(NC(=O)c1cc(Sc2ccc(F)cc2F)nc2ccccc12)c1ccccc1 (stereo not drawn),2.21%,
COc1ccc(OC)c(C2C3=C(N=c4s/c(=C\c5cccc(O)c5)c(=O)n42)c2ccccc2CC3)c1 (stereo not drawn),,22.4 µM (active)
CCOC(=O)c1cccc(NS(=O)(=O)c2cc(-c3cnc(C)o3)ccc2OC)c1,-6.24%,
COc1ccccc1/C=C/c1nc(C#N)c(NC(C)c2ccccc2)o1 (stereo not drawn),9.42%,
CCC(C)NC(=O)C1c2ccccc2Oc2ccccc21 (stereo not drawn),2.28%,
COc1cccc(-c2nc(Nc3ccncc3)c3ccccc3n2)c1,,14.1 µM (active)
